From a collection of fitness landscapes (doi:10.1126/science.1257360) come the findings set out here.

B1: PhoQ; a variant is named by its letters at X, in order, P23837 (parent)
chain: MKKLLRLFFPLSLRVRFLLATAAVVLVLSLAYGMVALIGYSVSFDKTTFRLLRGESNLFYTLAKWENNKLHVELPENIDKQSPTMTLIYDENGQLLWAQRDVPWLMKMIQPDWLKSNGFHEIEADVNDTSLLLSGDHSIQQQLQEVREDDDDAEMTHSVAVNVYPATSRMPKLTIVVVDTIPVELKSSYMVWSWFIYVLSANLLLVIPLLWVAAWWSLRPIEALAKEVRELEEHNRELLNPATTRELTSLVRNLNRLLKSERERYDKYRTTLTDLTHSLKTPLXXLQXXLRSLRSEKMSVSDAEPVMLEQISRISQQIGYYLHRASMRGGTLLSRELHPVAPLLDNLTSALNKVYQRKGVNISLDISPEISFVGEQNDFVEVMGNVLDNACKYCLEFVEISARQTDEHLYIVVEDDGPGIPLSKREVIFDRGQRVDTLRPGQGVGLAVAREITEQYEGKIVAGESMLGGARMEVIFGRQHSAPKDE

Over roughly 140,000 sequences, “enrichment ratio after two sorts for PhoP signalling” has its median near 0; the highest 2% begin near 11. For the sample, the highest values were picked, then their nearest neighbours and some sequences at random. Where only a bound is given, the exact number is not on record here.

Variants of B1 are the subject of this test. Briefly: enrichment ratio after two sorts for PhoP signalling (ratio (wild type AVST 3.29)); higher = more functional. The note with it: with PhoP (E. coli).
With DWSK, the enrichment ratio was ≤ 0.25.

For the variant GLGH, the enrichment ratio is ≤ 0.25.

For the variant IMDI, the enrichment ratio is ≤ 0.25.

With QSMQ, the enrichment ratio is ≤ 0.25.

Take VMGY: the enrichment ratio was ≤ 0.25.

NRNH: the enrichment ratio is ≤ 0.25.

With TNKN, the enrichment ratio is ≤ 0.25.

For QMNF, the enrichment ratio was found to be 36.

Regarding QENN, the enrichment ratio worked out at 3.33.

For the variant QRNF, the enrichment ratio was ≤ 0.25.

As to QMNN, the enrichment ratio is 12.1.

For QMHQ, the enrichment ratio stood at 13.4.

QMNI: the enrichment ratio was 9.75.

With QMHP, the enrichment ratio was ≤ 0.25.

Regarding QMWM, the enrichment ratio was ≤ 0.25.

As for QMWQ, the enrichment ratio is ≤ 0.25.

On to QMHM, for which the enrichment ratio came out at 28.3.

For QMNL, the enrichment ratio came out at 3.36.

For the variant QMPM, the enrichment ratio was ≤ 0.25.

In the case of DYPW, the enrichment ratio was ≤ 0.25.

Turning to LWVM, the enrichment ratio was ≤ 0.25.

In the case of GLWV, the enrichment ratio is ≤ 0.25.

As for MEAP, the enrichment ratio was ≤ 0.25.

For GFED, the enrichment ratio is ≤ 0.25.

For ATGH, the enrichment ratio worked out at 5.03.

In the case of EKMA, the enrichment ratio is ≤ 0.25.

In the case of QMVG, the enrichment ratio is ≤ 0.25.

Consider QMTR, for which the enrichment ratio was ≤ 0.25.

As for QMHG, the enrichment ratio stood at 13.

On to SEYM, for which the enrichment ratio worked out at 19.4.

With SEGM, the enrichment ratio was found to be 6.17.

For the variant SLYM, the enrichment ratio is ≤ 0.25.

For the variant SENL, the enrichment ratio is ≤ 0.25.

As for SEEN, the enrichment ratio is ≤ 0.25.

In the case of SEQN, the enrichment ratio was found to be 21.6.

Consider ISAH, for which the enrichment ratio is ≤ 0.25.

For the variant GGLK, the enrichment ratio was ≤ 0.25.

With HLNC, the enrichment ratio is ≤ 0.25.

As for DDAI, the enrichment ratio was ≤ 0.25.

Take QAIL: the enrichment ratio was ≤ 0.25.

As for MMLL, the enrichment ratio came to 1.58.

Regarding FALL, the enrichment ratio stood at 16.3.

On to MALL, for which the enrichment ratio stood at 16.2.

On to FFLL, for which the enrichment ratio is ≤ 0.25.

Take FAAN: the enrichment ratio was ≤ 0.25.

Consider FARL, for which the enrichment ratio is ≤ 0.25.

For the variant ADHN, the enrichment ratio is ≤ 0.25.

Turning to ALCG, the enrichment ratio worked out at 4.5.

As to WHCL, the enrichment ratio was ≤ 0.25.

With SADG, the enrichment ratio was ≤ 0.25.

As to LGIQ, the enrichment ratio was ≤ 0.25.

Take AIMC: the enrichment ratio was ≤ 0.25.

On to ADMC, for which the enrichment ratio amounted to 2.74.

On to INIV, for which the enrichment ratio was ≤ 0.25.

Consider INCV, for which the enrichment ratio is ≤ 0.25.

Take ADVV: the enrichment ratio was 8.21.

Consider ANMC, for which the enrichment ratio amounted to 22.9.

Turning to ANMS, the enrichment ratio came out at 11.6.

In the case of AWVV, the enrichment ratio was ≤ 0.25.

Turning to AEVV, the enrichment ratio is 14.7.

Consider ANMG, for which the enrichment ratio was ≤ 0.25.

With ANQF, the enrichment ratio stood at 1.01.

With INMV, the enrichment ratio stood at 24.2.

As for HRGK, the enrichment ratio was ≤ 0.25.

With GKTM, the enrichment ratio is 1.84.

Turning to IPYY, the enrichment ratio is ≤ 0.25.

As for KKIV, the enrichment ratio is ≤ 0.25.

For the variant GAYK, the enrichment ratio is ≤ 0.25.

Regarding LLMQ, the enrichment ratio is ≤ 0.25.

With HFHH, the enrichment ratio is ≤ 0.25.

As to ATFM, the enrichment ratio is ≤ 0.25.

With ANLS, the enrichment ratio turned out to be 12.

For the variant TRVV, the enrichment ratio was 14.5.

As to QRVV, the enrichment ratio is ≤ 0.25.

For ANLW, the enrichment ratio was 9.25.

As to ANLA, the enrichment ratio is 5.31.

In the case of ANMI, the enrichment ratio worked out at 26.5.

Consider ANVV, for which the enrichment ratio was found to be 11.6.

With AIVV, the enrichment ratio came to 10.

For the variant AHVV, the enrichment ratio is ≤ 0.25.

Regarding ANMR, the enrichment ratio was 5.84.

On to HRVV, for which the enrichment ratio is ≤ 0.25.

As for ANVA, the enrichment ratio was 3.53.

As for QRFS, the enrichment ratio is ≤ 0.25.
